Measurements taken from PubChem BioAssay.
The source made the active and inactive calls.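 Rule for the calls, unless noted: active = inhibition of the reporter signal at or above 50%; inactive = inhibition below 50%.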

Columns and labels:
[1] = inhibitors of TNFa-induced NFkB p65 translocation, primary screen, imaging, HUVEC, MLSMR starter and 10KST1 sets (AID 438;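 active = inhibition above 20% together with a positive visual image hit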;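 note: compound added about 3h40 before a 20 min TNFalpha stimulation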;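 for inhibition: signal is the nuclear over cytoplasmic p65 intensity ratio per well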); conditions: HUVEC TNFa-induced p65 nuclear translocation; cell count: measured here: nuclei count (cytotoxicity indicator), at 2.08 µM; inhibition: at 2 µM, stronger effect = higher value, 0% TNFa-plus-vehicle, 100% no-TNFa wells
[2] = reduction of polyQ htt aggregates in cells – imaging, exon1htt(103Q)mCFP cells, high-content imaging, primary screen (AID 483;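 active = visual image review flags a hit and inhibition of aggregation exceeds 20%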;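 note: compound exposure lasted 3 days before fixation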;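 for nuclei count: percent of the per-plate median nuclei count of sample wells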); conditions: exon1htt(103Q)mCFP cell line, aggregate imaging, at 2 µM; inhibition of aggregation: stronger effect = higher value; nuclei count: measured here: cell count, toxicity
[3] = endothelial E-selectin expression blockers – imaging, HUVEC, immunofluorescence, MLSMR starter and 10KST1 sets, primary screen (AID 487;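 active = visually confirmed hit in the image check and inhibition above 20%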;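 for inhibition: signal is fraction of cell area covered by stained E-selectin grains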;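 for nuclei count: 100% = median nuclei count of all wells on the same plate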); conditions: HUVEC TNFalpha-induced E-selectin immunofluorescence imaging, at 2 µM; inhibition: stronger effect = higher value; nuclei count: measured here: cell number, toxicity
[4] = molecular target: Voltage-gated potassium channel subunit beta-2 (Rattus norvegicus) (UniProt P62483); assay: inhibitors of rat Kvbeta2 reductase activity – biochemical, NADPH fluorescence, primary screen (AID 622;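 active = fluorescence slope higher than the sample average by over 3 SD, cut at about -0.22 in these data, passing the limit was not always enough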;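 note: slope of raw intensity against log time taken from 70 to 1610 s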); conditions: recombinant KvBeta, 4-cyanobenzaldehyde reduction, at 10 µM, stronger effect = higher value
[5] = molecular target: Voltage-gated potassium channel subunit beta-2 (Rattus norvegicus) (UniProt P62483); assay: enhancers of rat Kvbeta2 NADPH turnover – biochemical, NADPH fluorescence, primary screen (AID 623;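 active = NADPH fluorescence slope more negative than the mean of all samples by about 3 SD, 99.7% confidence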;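 note: fluorescence intensity change per second fitted from 20 to 320 s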); conditions: Recombinant KvBeta, NADPH fluorescence decrease slope, 10 min; at 10 µM; stronger effect = lower value
[6] = molecular target: Alpha-2C adrenergic receptor (Homo sapiens) (UniProt P18825); assay: compounds altering alpha2C-coupled GIRK flux – cell-based, HEK293 alpha2C/GIRK1/2, thallium flux, primary screen (AID 624;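 active = fluorescence slope after compound addition differing from the mean of all screened samples at 99.7% confidence, in either direction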;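 note: slope of fluorescence ratio to pre-addition baseline per second over 15 to 24 s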); conditions: thallium flux BTC fluorescence, at 10 µM, actives lie on both sides
[7] = blockers of RIG-like receptor reporter activation – cell-based, Sendai virus stimulus, luciferase, 10K MLSCN set, TLR/RLR signaling modifier project, primary screen (AID 602276;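 active = inhibition at or above 50% at 10 µM; inactive = inhibition below 50%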;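 note: firefly luciferase from ISG56 promoter only with Renilla not read in this screen; 0% = Sendai virus plus DMSO and 100% = medium plus DMSO without virus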); conditions: HEK293 RL24 IRF3 luciferase reporter, at 10 µM, stronger effect = higher value
[8] = TLR3 IRF3 reporter activation blockers – cell-based, poly I:C stimulus, luciferase, 10K MLSCN set, primary screen (AID 602277); conditions: HEK293-TLR3 RL24 IRF3 luciferase reporter, at 10 µM, stronger effect = higher value

Chain of Alpha-2C adrenergic receptor (Homo sapiens) (P18825 whole entry, looked up): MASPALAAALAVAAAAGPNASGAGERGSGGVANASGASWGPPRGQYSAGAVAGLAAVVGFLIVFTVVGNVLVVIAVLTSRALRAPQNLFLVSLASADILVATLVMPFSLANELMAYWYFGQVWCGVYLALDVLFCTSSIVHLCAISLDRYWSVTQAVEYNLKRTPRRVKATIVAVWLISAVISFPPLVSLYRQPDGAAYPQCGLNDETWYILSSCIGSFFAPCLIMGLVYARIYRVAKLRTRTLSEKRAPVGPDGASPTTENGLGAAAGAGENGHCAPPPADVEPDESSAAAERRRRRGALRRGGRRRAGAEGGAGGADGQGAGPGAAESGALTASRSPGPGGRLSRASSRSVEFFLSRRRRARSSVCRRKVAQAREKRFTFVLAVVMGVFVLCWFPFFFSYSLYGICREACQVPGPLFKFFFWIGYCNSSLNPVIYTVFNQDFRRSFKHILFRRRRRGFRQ
Chain of Voltage-gated potassium channel subunit beta-2 (Rattus norvegicus) (P62483 whole entry, looked up): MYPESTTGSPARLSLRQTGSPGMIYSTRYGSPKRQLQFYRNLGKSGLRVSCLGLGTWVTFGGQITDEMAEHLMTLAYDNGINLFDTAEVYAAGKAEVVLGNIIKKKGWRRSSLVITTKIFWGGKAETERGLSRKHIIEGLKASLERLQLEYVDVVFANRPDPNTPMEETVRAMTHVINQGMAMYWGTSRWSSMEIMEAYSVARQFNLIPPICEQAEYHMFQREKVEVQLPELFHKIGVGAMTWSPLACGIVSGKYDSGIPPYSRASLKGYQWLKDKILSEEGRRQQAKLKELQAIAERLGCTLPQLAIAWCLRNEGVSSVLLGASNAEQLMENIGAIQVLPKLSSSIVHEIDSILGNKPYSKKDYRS

SMILES	cell count [1]	inhibition [1]	inhibition of aggregation [2]	nuclei count [2]	inhibition [3]	nuclei count [3]	fluorescence slope [4]	NADPH fluorescence slope [5]	slope [6]	inhibition [7]	inhibition [8]
CC(C)C(NC(=O)c1ccco1)C(=O)NCC(c1ccco1)N1CCCCC1 (centres undefined)	379	-22% (inactive)	6.7% (inactive)	99%	0% (inactive)	97.7%	-0.588 (inactive)	-2.6e-05 (inactive)	0.00507 (inactive)	3.26% (inactive)	14.7% (inactive)
CCOc1cccc(OCCCCn2ccnc2)c1	339	-3.1% (inactive)	-7.7% (inactive)	99%	-124% (inactive)	114%	-0.36 (inactive)	5e-05 (inactive)	0.00579 (inactive)	9.17% (inactive)	21.4% (inactive)
CC(NC(=O)c1noc2c1CCCCC2)c1ccccc1 (centres undefined)	936	6.9% (inactive)	-5% (inactive)	154%	-24.9% (inactive)	126%	-0.618 (inactive)	-3.4e-05 (inactive)	0.00631 (inactive)	-24.9% (inactive)	-53.9% (inactive)
O=C(NCC1CCCO1)C1CCCN(Cc2cnn(-c3ccccc3)c2-n2cccc2)C1 (centres undefined)	292	0.8% (inactive)	5.3% (inactive)	86.3%	-10.5% (inactive)	92.7%	-0.39 (inactive)	3.8e-06 (inactive)	0.0039 (inactive)	-11.1% (inactive)	-10.8% (inactive)
OCCNCCCCOc1ccccc1F	765	-1.5% (inactive)	-2.5% (inactive)	91.8%	33.1% (inactive)	91.1%	-0.387 (inactive)	1.2e-05 (inactive)	0.00574 (inactive)	-4.78% (inactive)	2.08% (inactive)
O=C(COc1ccc2ccccc2c1)N1CCCC1	315	-1.8% (inactive)	4% (inactive)	77.8%	-27.1% (inactive)	97.9%	-0.28 (inactive)	-1.8e-06 (inactive)	0.00518 (inactive)	-31.9% (inactive)	-85% (inactive)
COc1ccc(S(=O)(=O)Nc2ccc(F)c(Cl)c2)cc1OC	657	-18.6% (inactive)	-7.4% (inactive)	111%	57.8% (inactive)	63%	-0.431 (inactive)	-2e-05 (inactive)	0.00392 (inactive)	12.4% (inactive)	35.2% (inactive)
Cc1oc(-c2ccc(Cl)cc2)cc1-c1nn2c(-c3ccoc3C)nnc2s1	644	-3.9% (inactive)	-0.4% (inactive)	94.6%	-24.2% (inactive)	105%	-0.497 (inactive)	-3.8e-05 (inactive)	0.00371 (inactive)	19.8% (inactive)	23% (inactive)
c1ccc2c(c1)c1c3n2CCNC3CCC1 (centres undefined)	663	-11.5% (inactive)	-9.5% (inactive)	103%	-119% (inactive)	102%	-0.364 (inactive)	-2e-05 (inactive)	0.00436 (inactive)	15.3% (inactive)	14% (inactive)
O=C(Nc1ccc(N2CCOCC2)c(Cl)c1)c1ccc(Br)o1	708	8.2% (inactive)	4.4% (inactive)	103%	-109% (inactive)	104%	-0.497 (inactive)	-0.000111 (inactive)	0.00715 (inactive)	-54.1% (inactive)	-162% (inactive)
COCCn1c(SCc2csc(-c3ccccc3)n2)nc2ccccc21	639	7.2% (inactive)	-4% (inactive)	97.2%	-24.6% (inactive)	96.8%	-0.456 (inactive)	7.6e-05 (inactive)	0.00574 (inactive)	1.52% (inactive)	-1.01% (inactive)
COc1ccc(S(=O)(=O)Nc2cc(C)on2)cc1OC	455	6.5% (inactive)	-7.8% (inactive)	109%	-171% (inactive)	136%	-0.523 (inactive)	9.2e-06 (inactive)	0.00556 (inactive)	7.69% (inactive)	12.8% (inactive)
CCCCC(=O)NCCc1cc2ccc(OC)cc2[nH]c1=O	341	-17% (inactive)	25.1% (inactive)	84.4%	-5.9% (inactive)	91.4%	-0.464 (inactive)	-0.000398 (inactive)	0.00611 (inactive)	-3.47% (inactive)	98.8% (active)
COc1ccc(-n2c(SCc3ccc(C#N)cc3)nnc2-c2ccccn2)cc1	692	-5.8% (inactive)	-4.4% (inactive)	105%	-18.8% (inactive)	118%	-0.599 (inactive)	-3.8e-05 (inactive)	0.00521 (inactive)	-1.12% (inactive)	11.2% (inactive)
CCOC(=O)c1c(C)n(OCc2ccccc2)c2ccc3c(no[n+]3[O-])c12	437	4% (inactive)	2.1% (inactive)	104%	8.8% (inactive)	111%	-0.484 (inactive)	-1e-05 (inactive)	0.00638 (inactive)	2.55% (inactive)	13.2% (inactive)
CCn1c(SCC(=O)C(C)(C)C)nnc1-c1cnccn1	581	6.5% (inactive)	9.1% (inactive)	98.5%	-27.3% (inactive)	100%	-0.51 (inactive)	-6.4e-06 (inactive)	0.00526 (inactive)	2.48% (inactive)	1.65% (inactive)
CCn1c(=O)c(=O)[nH]c2cc(C(=O)N3CCN(c4ccccc4F)CC3)ccc21	688	-6.1% (inactive)	-40.8% (inactive)	81.5%	-16.5% (inactive)	110%	-0.594 (inactive)	-3e-05 (inactive)	0.0083 (inactive)	5.11% (inactive)	6.91% (inactive)
CCCNS(=O)(=O)c1ccc(OCC(=O)NCc2ccc3c(c2)OCO3)cc1	434	1.7% (inactive)	-1.9% (inactive)	108%	-93.9% (inactive)	106%	-0.368 (inactive)	-6.9e-05 (inactive)	0.00408 (inactive)	12.8% (inactive)	17.9% (inactive)
O=C(NCC(=O)N(c1cnc2ccccc2c1)C(C(=O)NC1CCCC1)c1ccncc1)c1ccco1 (centres undefined)	501	-7.1% (inactive)	-3.6% (inactive)	102%	-6.5% (inactive)	107%	-0.532 (inactive)	5.2e-05 (inactive)	0.00551 (inactive)	15.1% (inactive)	17.8% (inactive)
